Assay results as given in PubChem BioAssay (Tox21).
“And” between values parts separate entries of the source, which are not always exact repeats. Equal values may be shown once. Records with an inconclusive call do not appear. Entries that show only a call come without a potency. More than one record can exist for a structure, and the calls need not agree. The source made the active and inactive calls. Unless noted, calls come from the whole dose curve; as a rule, active = well fitted curve in the direction sought with a large enough effect in the repeat runs; inconclusive = weak or mixed curves; inactive = no such curve, though single readings can be large; an effect the other way counts as inactive or inconclusive.

Key:
[1] = qHTS assay to identify aromatase inhibitors - cell viability counter screen (AID 743084);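 note: cells stimulated with testosterone during compound exposure; nearly all actives have a fitted effect of over 55% in size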; note: potency is the fitted concentration of half-maximal effect
[2] = target: Aryl hydrocarbon receptor (Homo sapiens) (UniProt P35869); assay: qHTS assay to identify small molecule that activate the aryl hydrocarbon receptor (AhR) signaling pathway (AID 743085); note: nearly all actives have a fitted effect of over 15% in size; note: potency is the fitted concentration of half-maximal effect;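 for activation: HG2L7.5c1 human HepG2 liver cells with stably integrated DRE-driven firefly reporter; series mostly up to about 70 µM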
Outline: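 Cell line HG2L7.5c1 (human hepatoma, 20× DRE-luc). Plated, 5 h 37C, compound/DMSO added, 24 h 37C. CellTiter-Fluor 30 min 37C → fluorescence; then ONE-Glo 30 min RT → luminescence.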

[3] = qHTS assay to identify small molecule that activate the aryl hydrocarbon receptor (AhR) signaling pathway - cell viability counter screen (AID 743086); note: nearly all actives have a fitted effect of over 45% in size; note: potency is the fitted concentration of half-maximal effect
Outline: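 Cytotoxicity counter screen: CellTiter-Fluor signal (30 min, 37 C) in 4000 HepG2 cells/well carrying the DRE-luciferase reporter, following 24 h compound exposure at 37 C.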

[4] = qHTS assay to identify small molecule antagonists of the peroxisome proliferator-activated receptor gamma (PPARg) signaling pathway - cell viability counter screen (AID 743194); note: nearly all actives have a fitted effect of over 55% in size
Outline: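 Viability was measured as CellTiter-Glo luminescence in GeneBLAzer PPARg UAS-bla HEK293H cells. These cells had been exposed 17 h at 37 C to compounds together with rosiglitazone at 50 nM final, with the beta-lactamase readout taken in the same wells.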

[5] = qHTS assay for small molecule agonists of the antioxidant response element (ARE) signaling pathway - cell viability counter screen (AID 743203; calls by dose curve; note: nearly all actives have a fitted effect of over 55% in size)
Outline: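 ARE-bla HepG2 cells were plated, rested 5 h at 37C/5% CO2, then exposed to compounds in DMSO for 16 h. Viability was read as CellTiter-Glo luminescence after 30 min at room temperature, in the same wells as the ARE screen.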

[6] = qHTS assay for small molecule activators of the heat shock response signaling pathway - cell viability counter screen (AID 743209); note: nearly all actives have a fitted effect of over 50% in size
Outline: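 HSE-bla HeLa cells plated overnight, then exposed to Tox21 compounds (23 nL in DMSO) for 5 h at 37 C. After the bla reporter read, CellTiter-Glo was added in the same wells and luminescence read after 30 min at room temperature.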

[7] = qHTS assay to identify small molecule agonists of the peroxisome proliferator-activated receptor delta (PPARd) signaling pathway - cell viability counter screen (AID 743211); note: nearly all actives have a fitted effect of over 55% in size; note: potency is the fitted concentration of half-maximal effect
Outline: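 HEK293H PPARd-bla, 3000 cells/well; 5 h preincubation 37C/5% CO2; cpd in DMSO, 17 h 37C; B/G FRET substrate 2 h RT; CellTiter-Glo 30 min RT, luminescence.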

[8] = target: Peroxisome proliferator-activated receptor delta (Homo sapiens) (UniProt Q03181); assay: qHTS assay to identify small molecule agonists of the peroxisome proliferator-activated receptor delta (PPARd) signaling pathway (AID 743212; calls by dose curve)
Outline: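 HEK293H UAS-bla reporter cells, human PPARd system; compounds delivered in DMSO after 5 h plating, then at 37 C. Beta-lactamase FRET read, 2 h RT substrate step.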

[9] = qHTS assay to identify small molecule antagonists of the peroxisome proliferator-activated receptor delta (PPARd) signaling pathway - cell viability counter screen (AID 743213); note: nearly all actives have a fitted effect of over 50% in size; note: potency is the fitted concentration of half-maximal effect
Outline: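 Cytotoxicity counter screen: CellTiter-Glo luminescence read 30 min after addition, in the same wells as the reporter assay. There, PPARd UAS-bla HEK293H cells (3000/well) were treated 17 h at 37 C with compound and 300 nM L165041.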

[10] = target: Peroxisome proliferator-activated receptor delta (Homo sapiens) (UniProt Q03181); assay: qHTS assay to identify small molecule antagonists of the peroxisome proliferator-activated receptor delta (PPARd) signaling pathway (AID 743215; active = well fitted inhibition curve with a large enough effect in the signal ratio in the repeat runs, not every such curve was filed as active; the % refers to the signal ratio;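 note: cells stimulated with agonist L165041 at 300 nM final during compound exposure; series mostly up to about 62 µM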)
Outline: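 PPARd-bla HEK293H cells (UAS-bla reporter) preincubated 5 h, then given compound plus 300 nM final L165041 agonist for 17 h at 37 C. Beta-lactamase activity read by LiveBLAzer B/G FRET substrate fluorescence after 2 h at room temperature.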

[11] = qHTS assay to identify small molecule agonists of the farnesoid-X-receptor (FXR) signaling pathway - cell viability counter screen (AID 743218); note: nearly all actives have a fitted effect of over 45% in size; note: potency is the fitted concentration of half-maximal effect
Outline: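 FXR-UAS-bla HEK 293T cells exposed to compounds for 16 h at 37C. Cytotoxicity read in the same wells by CellTiter-Glo luminescence after 30 min at room temperature, following the beta-lactamase FRET read.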

[12] = qHTS assay for small molecule agonists of the antioxidant response element (ARE) signaling pathway (AID 743202; active = well fitted activation curve with a large enough effect in the signal ratio in the repeat runs, not every such curve was filed as active; the % refers to the signal ratio)
Outline: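 An ARE-responsive beta-lactamase gene stably integrated in HepG2 cells serves as reporter. After 5 h plating and 16 h compound incubation at 37 C, fluorescence of the B/G FRET substrate was measured.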

[13] = target: Vitamin D3 receptor (Homo sapiens) (UniProt P11473); assay: qHTS assay to identify small molecule agonists of the vitamin D receptor (VDR) signaling pathway (AID 743222; calls by dose curve)
Outline: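 VDR-bla cells plated 4 h at 37 C, then exposed to compounds for 16 h at 37 C. Beta-lactamase reporter activity measured by fluorescence after 2 h room-temperature loading with LiveBLAzer B/G FRET substrate.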

[14] = target: Vitamin D3 receptor (Homo sapiens) (UniProt P11473); assay: qHTS assay to identify small molecule antagonists of the vitamin D receptor (VDR) signaling pathway (AID 743223; active = well fitted inhibition curve with a large enough effect in the signal ratio in the repeat runs, not every such curve was filed as active; the % refers to the signal ratio; note: potency is the fitted concentration of half-maximal effect)
Outline: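 Antagonist mode uses 1alpha,25-dihydroxyvitamin D3 at 3 nM final as stimulus. VDR-bla cells receive compounds in DMSO, incubate 16 h at 37C, then a beta-lactamase FRET substrate for 2 h at room temperature before fluorescence measurement.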

[15] = target: Bile acid receptor (Homo sapiens) (UniProt Q96RI1); assay: qHTS assay to identify small molecule antagonists of the farnesoid-X-receptor (FXR) signaling pathway (AID 743217; active = well fitted inhibition curve with a large enough effect in the signal ratio in the repeat runs, not every such curve was filed as active; the % refers to the signal ratio)
Outline: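 FXR-UAS-bla HEK 293T cells (beta-lactamase reporter) given compound plus chenodeoxycholic acid (50 uM final), 16 h at 37C. LiveBLAzer B/G FRET substrate added for 2 h at room temperature; fluorescence read.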

[16] = target: Bile acid receptor (Homo sapiens) (UniProt Q96RI1); assay: qHTS assay to identify small molecule agonists of the farnesoid-X-receptor (FXR) signaling pathway (AID 743220; active = well fitted activation curve with a large enough effect in the signal ratio in the repeat runs, not every such curve was filed as active; the % refers to the signal ratio)
Outline: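 Beta-lactamase reporter under UAS control in GeneBLAzer FXR HEK 293T cells (5000/well) measured with LiveBLAzer FRET substrate after 2 h at room temperature. Compound exposure lasted 16 h at 37C.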

[17] = qHTS assay to identify small molecule antagonists of the farnesoid-X-receptor (FXR) signaling pathway - cell viability counter screen (AID 743221; active = well fitted cell-killing curve with a large enough effect in the repeat runs, not every such curve was filed as active; note: nearly all actives have a fitted effect of over 50% in size)
Outline: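 Luminescence from CellTiter-Glo measures cytotoxicity in GeneBLAzer FXR-UAS-bla HEK 293T cells. Cells were exposed to compounds with 50 uM chenodeoxycholic acid (final) for 16 h at 37 C, in wells also used for the reporter readout.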

[18] = target: Peroxisome proliferator-activated receptor gamma (Homo sapiens) (UniProt P37231); assay: qHTS assay to identify small molecule agonists of the peroxisome proliferator-activated receptor gamma (PPARg) signaling pathway (AID 743094; active = well fitted activation curve with a large enough effect in the signal ratio in the repeat runs, not every such curve was filed as active; the % refers to the signal ratio)
Outline: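 GeneBLAzer PPARg UAS-bla HEK293H cells were plated, rested 5 h, then exposed to compounds for 17 h at 37C. Beta-lactamase activity was read by LiveBLAzer B/G FRET substrate fluorescence after 1 h at room temperature.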

[19] = target: Peroxisome proliferator-activated receptor gamma (Homo sapiens) (UniProt P37231); assay: qHTS assay to identify small molecule antagonists of the peroxisome proliferator-activated receptor gamma (PPARg) signaling pathway (AID 743191; calls by dose curve; note: series mostly up to about 63 µM; nearly all actives have a fitted effect of over 30% in size)
Outline: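 Beta-lactamase reporter under UAS control in HEK293H PPARg-bla cells; compound treatment 17 h at 37C. Read-out: fluorescence intensity after 1 h room-temperature incubation with LiveBLAzer B/G FRET substrate.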

[20] = qHTS assay for small molecule activators of the heat shock response signaling pathway (AID 743210; active = well fitted activation curve with a large enough effect in the signal ratio in the repeat runs, with a control signal flat, not every such curve was filed as active; the % refers to the signal ratio;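 note: HeLa cells with beta-lactamase reporter driven by heat shock elements; series mostly up to about 63 µM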)
Outline: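 In HSE-bla HeLa cells, 5 h compound incubation (37 C) precedes addition of LiveBLAzer B/G substrate; after 2.5 h at room temperature, fluorescence intensity indicates reporter induction.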

Sequence of Bile acid receptor (Homo sapiens) (Q96RI1 whole entry, looked up): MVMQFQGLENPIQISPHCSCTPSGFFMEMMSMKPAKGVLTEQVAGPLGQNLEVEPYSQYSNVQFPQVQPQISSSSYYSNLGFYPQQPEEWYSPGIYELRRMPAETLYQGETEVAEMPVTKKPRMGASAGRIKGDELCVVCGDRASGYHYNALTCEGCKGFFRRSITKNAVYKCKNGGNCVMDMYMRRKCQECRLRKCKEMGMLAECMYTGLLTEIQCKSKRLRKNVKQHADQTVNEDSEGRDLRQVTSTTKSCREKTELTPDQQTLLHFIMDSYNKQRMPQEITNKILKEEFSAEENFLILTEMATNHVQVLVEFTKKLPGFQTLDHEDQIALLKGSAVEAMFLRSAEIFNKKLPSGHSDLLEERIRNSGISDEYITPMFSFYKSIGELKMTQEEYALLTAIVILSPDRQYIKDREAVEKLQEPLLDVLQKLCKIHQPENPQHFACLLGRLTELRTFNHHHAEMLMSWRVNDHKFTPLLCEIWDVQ
Sequence of Peroxisome proliferator-activated receptor gamma (Homo sapiens) (P37231 whole entry, looked up): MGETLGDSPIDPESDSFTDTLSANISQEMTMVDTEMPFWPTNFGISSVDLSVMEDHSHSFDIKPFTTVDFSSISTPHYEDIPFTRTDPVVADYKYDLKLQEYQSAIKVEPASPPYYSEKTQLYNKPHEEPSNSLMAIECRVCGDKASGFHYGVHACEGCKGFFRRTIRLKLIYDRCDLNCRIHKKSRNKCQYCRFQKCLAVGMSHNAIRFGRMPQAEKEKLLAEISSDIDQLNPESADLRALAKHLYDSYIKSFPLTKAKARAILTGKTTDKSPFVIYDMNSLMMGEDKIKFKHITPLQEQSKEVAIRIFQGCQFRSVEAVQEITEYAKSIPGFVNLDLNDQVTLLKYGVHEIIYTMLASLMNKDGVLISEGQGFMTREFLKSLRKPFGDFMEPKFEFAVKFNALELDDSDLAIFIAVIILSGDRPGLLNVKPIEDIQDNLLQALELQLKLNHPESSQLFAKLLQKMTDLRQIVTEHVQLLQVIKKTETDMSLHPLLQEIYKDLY
Sequence of Vitamin D3 receptor (Homo sapiens) (P11473 whole entry, looked up): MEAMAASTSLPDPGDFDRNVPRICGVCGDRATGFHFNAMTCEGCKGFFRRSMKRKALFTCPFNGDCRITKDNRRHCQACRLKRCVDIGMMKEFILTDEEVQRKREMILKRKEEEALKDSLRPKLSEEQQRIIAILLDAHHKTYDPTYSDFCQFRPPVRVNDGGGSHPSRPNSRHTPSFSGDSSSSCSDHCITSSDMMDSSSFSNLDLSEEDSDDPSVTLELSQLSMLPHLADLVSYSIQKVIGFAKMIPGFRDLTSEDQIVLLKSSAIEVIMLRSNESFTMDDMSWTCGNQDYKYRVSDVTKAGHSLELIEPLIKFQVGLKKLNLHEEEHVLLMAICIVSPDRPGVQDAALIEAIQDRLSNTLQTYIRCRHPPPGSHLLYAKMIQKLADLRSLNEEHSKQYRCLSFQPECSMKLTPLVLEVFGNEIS
Sequence of Aryl hydrocarbon receptor (Homo sapiens) (P35869 whole entry, looked up): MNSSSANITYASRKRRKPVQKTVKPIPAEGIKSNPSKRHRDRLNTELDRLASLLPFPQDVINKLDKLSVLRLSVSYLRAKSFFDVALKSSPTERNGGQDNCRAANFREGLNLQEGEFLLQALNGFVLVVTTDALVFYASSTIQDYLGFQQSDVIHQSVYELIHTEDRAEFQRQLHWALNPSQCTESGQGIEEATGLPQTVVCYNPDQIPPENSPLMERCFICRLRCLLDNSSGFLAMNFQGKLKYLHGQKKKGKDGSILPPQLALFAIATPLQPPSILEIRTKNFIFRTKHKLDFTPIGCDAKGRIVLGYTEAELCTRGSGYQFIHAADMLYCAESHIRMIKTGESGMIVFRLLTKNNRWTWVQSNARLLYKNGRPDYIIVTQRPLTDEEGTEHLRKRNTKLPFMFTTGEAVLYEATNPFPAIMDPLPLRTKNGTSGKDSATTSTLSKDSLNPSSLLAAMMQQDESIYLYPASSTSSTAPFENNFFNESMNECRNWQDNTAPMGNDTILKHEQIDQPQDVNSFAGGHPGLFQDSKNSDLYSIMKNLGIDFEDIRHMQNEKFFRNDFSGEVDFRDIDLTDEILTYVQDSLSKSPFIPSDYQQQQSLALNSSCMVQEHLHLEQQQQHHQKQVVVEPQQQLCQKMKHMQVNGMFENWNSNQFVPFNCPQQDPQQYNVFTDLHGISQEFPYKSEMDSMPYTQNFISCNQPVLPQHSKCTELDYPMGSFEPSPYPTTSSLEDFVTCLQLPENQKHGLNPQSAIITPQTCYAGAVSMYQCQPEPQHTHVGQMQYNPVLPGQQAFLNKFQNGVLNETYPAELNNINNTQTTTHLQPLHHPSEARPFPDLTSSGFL
Sequence of Peroxisome proliferator-activated receptor delta (Homo sapiens) (Q03181 whole entry, looked up): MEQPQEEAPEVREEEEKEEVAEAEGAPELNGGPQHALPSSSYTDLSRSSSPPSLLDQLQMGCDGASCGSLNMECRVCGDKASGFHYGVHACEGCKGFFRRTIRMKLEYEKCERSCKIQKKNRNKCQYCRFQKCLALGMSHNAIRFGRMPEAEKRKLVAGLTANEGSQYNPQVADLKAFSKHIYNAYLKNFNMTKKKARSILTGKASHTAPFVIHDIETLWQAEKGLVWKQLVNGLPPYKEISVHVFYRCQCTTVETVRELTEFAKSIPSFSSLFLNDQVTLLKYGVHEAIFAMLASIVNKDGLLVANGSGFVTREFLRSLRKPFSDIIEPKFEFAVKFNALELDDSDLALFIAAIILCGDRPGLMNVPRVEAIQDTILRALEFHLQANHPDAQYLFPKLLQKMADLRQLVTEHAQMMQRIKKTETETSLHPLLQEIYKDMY

With `NC(=O)OCC(COC(N)=O)c1ccccc1` the Potency [1] was “inactive”, the Potency [2] was “inactive” and the Potency [3] was “inactive”. For the same compound, the Potency [4] was “inactive”, the Potency [5] was “inactive” and the outcome [6] was “inactive”. The Potency [7] was “inactive”, the outcome [8] was “inactive” and the Potency [9] was “inactive”. The outcome [10] was “inactive” and the Potency [11] was “inactive”.
With `COc1ccccc1NC(=O)CC(C)=O` the Potency [1] was “inactive”, the Potency [2] was 47.9 µM (active) and 27.3 µM (active) and the Potency [3] was “inactive”. The Potency [4] was “inactive”, the Potency [12] was “inactive” and the Potency [5] was “inactive”. For the same compound, the outcome [6] was “inactive”, the Potency [7] was “inactive” and the outcome [8] was “inactive”. For the same compound, the Potency [9] was “inactive”, the outcome [10] was “inactive” and the outcome [13] was “inactive”. For the same compound, the Potency [14] was “inactive”.
In the case of `C[C@]12CC[C@@H]3c4ccc(O)cc4CC[C@H]3[C@@H]1CCC2=O`, the Potency [1] is reported as “inactive”, the Potency [3] is reported as “inactive” and the Potency [4] is reported as “inactive”. The Potency [5] was “inactive”, the outcome [6] was “inactive” and the Potency [7] was “inactive”. For the same compound, the Potency [9] was “inactive”, the Potency [15] was “inactive” and the Potency [11] was “inactive”. For the same compound, the outcome [16] was “inactive” and the outcome [17] was “inactive”.
With `O=C(OCc1ccccc1)c1ccccc1` the Potency [1] was “inactive”, the Potency [3] was “inactive” and the Potency [18] was “inactive”. For the same compound, the Potency [19] was “inactive”, the Potency [4] was “inactive” and the Potency [5] was “inactive”. The outcome [6] was “inactive”, the outcome [20] was “inactive” and the outcome [8] was “inactive”. For the same compound, the Potency [9] was “inactive”, the outcome [10] was “inactive” and the Potency [15] was “inactive”. The Potency [11] was “inactive”, the outcome [16] was “inactive” and the outcome [13] was “inactive”. The Potency [14] was “inactive”.
For `CC1=NN(c2ccccc2)C(=O)C1`, the Potency [1] was “inactive”, the Potency [3] was “inactive” and the Potency [18] was “inactive”. The Potency [4] was “inactive”, the Potency [12] was “inactive” and the Potency [5] was “inactive”. For the same compound, the outcome [6] was “inactive”, the outcome [20] was “inactive” and the outcome [8] was “inactive”. For the same compound, the Potency [9] was “inactive”, the outcome [10] was “inactive” and the Potency [15] was “inactive”. For the same compound, the Potency [11] was “inactive”, the outcome [16] was “inactive” and the outcome [17] was “inactive”.
For `CC(C)=CCC/C(C)=C/CO`, the Potency [1] was “inactive”, the Potency [2] was “inactive” and the Potency [3] was “inactive”. For the same compound, the Potency [4] was “inactive”, the Potency [12] was “inactive” and the Potency [5] was “inactive”. For the same compound, the outcome [6] was “inactive”, the Potency [7] was “inactive” and the Potency [9] was “inactive”. For the same compound, the Potency [15] was “inactive”, the outcome [16] was “inactive” and the outcome [13] was “inactive”. For the same compound, the Potency [14] was “inactive”.
In the case of `C[C@]12C=CC(=O)C=C1CC[C@@H]1[C@@H]2C(=O)C[C@@]2(C)[C@H]1CC[C@]2(O)C(=O)CO`, the Potency [2] is reported as “inactive”, the Potency [3] is reported as “inactive” and the Potency [18] is reported as “inactive”. The Potency [19] was “inactive”, the Potency [4] was “inactive” and the Potency [12] was “inactive”. For the same compound, the Potency [5] was “inactive”, the outcome [6] was “inactive” and the Potency [7] was “inactive”. The Potency [9] was “inactive”, the Potency [11] was “inactive” and the outcome [17] was “inactive”. The outcome [13] was “inactive” and the Potency [14] was “inactive”.
With `COc1ccc(C(=O)c2ccccc2)c(O)c1` the Potency [1] was “inactive”, the Potency [3] was “inactive” and the Potency [18] was “inactive”. For the same compound, the Potency [19] was “inactive”, the Potency [4] was “inactive” and the Potency [5] was “inactive”. The outcome [6] was “inactive”, the outcome [20] was “inactive” and the Potency [7] was “inactive”. The outcome [8] was “inactive”, the Potency [9] was “inactive” and the outcome [10] was “inactive”. For the same compound, the Potency [15] was “inactive”, the Potency [11] was “inactive” and the outcome [16] was “inactive”.
With `NCCNc1cccc2ccccc12` the Potency [1] was “inactive”, the Potency [2] was 29.8 µM (active) and 54.4 µM (active) and 66.9 µM (active) and the Potency [5] was “inactive”. For the same compound, the outcome [6] was “inactive”, the outcome [20] was “inactive” and the Potency [7] was 54.9 µM (active) and 47.8 µM (active) and inactive. For the same compound, the outcome [8] was “inactive”, the Potency [9] was 34.6 µM (active) and 30.2 µM (active) and inactive and the outcome [10] was “inactive”. The Potency [11] was 43.6 µM (active) and 30.2 µM (active) and inactive, the outcome [13] was “inactive” and the Potency [14] was 43.6 µM (active) and inactive.
For `CO[C@H]1C=CO[C@@]2(C)Oc3c(C)c(O)c4c(O)c(c(/C=N/N5CCN(C)CC5)c(O)c4c3C2=O)NC(=O)/C(C)=C\C=C[C@H](C)[C@H](O)[C@@H](C)[C@@H](O)[C@@H](C)[C@H](OC(C)=O)[C@@H]1C`, the Potency [1] was 23.7 µM (active) and 15.4 µM (active) and 15.5 µM (active), the Potency [2] was “inactive” and the Potency [3] was 29.8 µM (active) and 27.4 µM (active) and 15.5 µM (active). For the same compound, the Potency [4] was “inactive”, the Potency [5] was “inactive” and the outcome [6] was “inactive”. The outcome [8] was “inactive”, the Potency [9] was “inactive” and the outcome [13] was “inactive”. For the same compound, the Potency [14] was “inactive”.
